Bioassay records deposited in PubChem BioAssay by National Center for Advancing Translational Sciences (NCATS).
Rab9 prom act = qHTS Assay for Rab9 Promoter Activators; Huh7 Rab9 promoter-luciferase reporter, luminescence, 24 h; Potency, µM (doses to about 9.22 µM), for the others: top-dose activation, negative = inhibition, usual class: activators; hit rate 2.8% among 320,000; AID 485297, 2010; note: % of control where 0% means no effect; nearly all actives have a fitted effect of over 60% in size
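Using Huh7 cells stably transfected with Rab9 promoter–luciferase, compounds were incubated 24 h at 37 °C, 5% CO2; luciferase luminescence was read 10 min after reagent addition.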
FLuc modulator = qHTS profiling assay for firefly luciferase inhibitor/activator using purifed enzyme and Km concentrations of substrates (counterscreen for miR-21 project). Potency, µM (top dose mostly 57.5 µM), for inactives: top-dose activity change, negative = inhibition, actives largely listed as inhibitors. purified FLuc, Km substrates, luminescence inhibition. Luciferin 4-monooxygenase (Photinus pyralis), P08659. hit rate 6.9% among 360,000;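 note: plate controls were vehicle for no effect and reference inhibitor for full effect; nearly all actives have a fitted effect of over 55% in size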
Target sequence (P08659 whole entry, looked up): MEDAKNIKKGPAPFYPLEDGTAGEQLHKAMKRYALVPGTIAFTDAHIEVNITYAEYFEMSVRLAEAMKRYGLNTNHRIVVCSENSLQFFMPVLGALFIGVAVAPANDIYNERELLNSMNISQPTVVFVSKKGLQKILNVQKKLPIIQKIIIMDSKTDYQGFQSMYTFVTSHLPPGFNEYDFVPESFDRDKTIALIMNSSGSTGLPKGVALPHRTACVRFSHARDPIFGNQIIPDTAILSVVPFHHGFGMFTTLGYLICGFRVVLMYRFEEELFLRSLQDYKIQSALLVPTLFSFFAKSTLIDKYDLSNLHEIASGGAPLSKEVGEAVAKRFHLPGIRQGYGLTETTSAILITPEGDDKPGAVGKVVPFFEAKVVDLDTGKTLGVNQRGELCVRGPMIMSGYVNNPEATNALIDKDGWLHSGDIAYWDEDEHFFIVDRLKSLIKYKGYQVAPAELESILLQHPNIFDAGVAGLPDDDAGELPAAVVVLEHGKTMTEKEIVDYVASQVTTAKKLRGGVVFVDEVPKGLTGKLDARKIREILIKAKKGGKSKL
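Purified P. pyralis luciferase (10nM final) with 10uM D-luciferin and 10uM ATP (Km levels) in 50mM Tris acetate pH 7.5, 10mM Mg acetate, 0.01% Tween-20, 0.05% BSA; qHTS 6-point titration, ~60 µM downward; luminescence read.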
ELG1 genotox = qHTS screen for small molecules that induce genotoxicity in human embryonic kidney (HEK293T) cells expressing luciferase-tagged ELG1; HEK293T ELG1-luciferase reporter, luminescence, 16 h; Potency, µM (titrated, usually from 46 µM), without a hit: at the top dose activity change, positive = activation, hits mostly activators; hit rate 1.3% among 330,000; AID 504466, 2011; note: % of control where 0% means no effect; nearly all actives have a fitted effect of over 60% in size
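HEK293T cells expressing luciferase-tagged ELG1 were exposed to compound or DMSO vehicle for 16 hr at 37 °C and 5% CO2. Luciferase activity was then measured with ONE-Glo after 30 min at room temperature.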
NPC1 promoter act = qHTS Assay for NPC1 Promoter Activators; Huh7 NPC1 promoter luciferase reporter, 24 h; Potency, µM (highest dose often 9.22 µM), for the others: at the highest dose activation, most hits filed as activators; hit rate 2.4% among 320,000; AID 485313, 2010; note: % of control where 0% means no effect; nearly all actives have a fitted effect of over 60% in size
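Compounds in DMSO were transferred onto Huh7 NPC1-luciferase reporter cells pre-incubated 2 h; after 24 h at 37 °C, Amplite reagent was dispensed and luminescence recorded 10 min later.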
Luc counter = Counterscreen for Luciferase (Kinase-Glo TM) Inhibition. Luciferin 4-monooxygenase (Photuris pensylvanica), Q27757. Kinase-Glo luciferase, ATP luminescence, 8 min. Potency, µM (series often up to 38.3 µM), without a hit: at the highest dose activity change, negative = inhibition, most hits filed as inhibitors. hit rate 0.28% among 200,000. AID 1379, 2008; note: % is set by controls: 0 for no effect and ±100 for the full control effect; nearly all actives have a fitted effect of over 60% in size
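Substrate mix (final 50 mM imidazole pH 7.2, 50 mM KCl, 7 mM MgCl2, 10 uM ATP, 0.01% Tween 20, 0.05% BSA) plus pin-tool compound, then Kinase-Glo detection mix; 8 min ambient, luminescence read.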
SMN2 splice up = qHTS Assay for Enhancers of SMN2 Splice Variant Expression; HEK293 SMN2-luciferase splicing reporter, luminescence, 30-36 h; Potency, µM (top dose mostly 46.1 µM), for inactives: at the top dose activity change, positive = activation, most hits filed as activators; hit rate 2.8% among 210,000; note: % of control where 0% means no effect; nearly all actives have a fitted effect of over 55% in size
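qHTS luciferase splicing reporter: luminescence rises when SMN2 exon 7 is included in transfected HEK293 cells. Compound exposure lasted 30-36 h at 37C, with 4.5 mM final sodium butyrate as control, followed by a ONE-Glo read.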
An asterisk follows results filed as active; ? = inconclusive; . = not tested or not shown; [ ] = remark or other dose. Compounds with a hit are over-represented: about 7.3% of the library has one in this group of screens. Calls come from the whole dose curve; as a rule, active = well fitted curve in the direction sought with a large enough effect; inconclusive = small, poorly fitted or top-dose-only effect, or another doubt; inactive = no such curve, though single readings can be large; an effect the other way counts as inactive or inconclusive. Potency is the fitted concentration of half-maximal effect.

SMILES	Rab9 prom act	FLuc modulator	ELG1 genotox	NPC1 promoter act	Luc counter	SMN2 splice up
Cc1ccc(C)c(N2CCN(C(=O)C(C)n3c(C)c4cnn(-c5ccccc5)c(=O)c4c3C)CC2)c1 (centres undefined)	.	-3%	.	.	.	-4%
COc1ccc(C2=CC(c3cc(Br)ccc3F)n3c(nc4ccccc43)N2)cc1 (centres undefined)	.	4.3µM*	.	.	.	.
CCS(=O)(=O)N1CC(=O)N(c2cccc(Cl)c2)C(C)(C(=O)NC2CCCCCC2)C1 (centres undefined)	.	-1%	.	.	.	.
Cc1ccc(SCc2nc(-c3ccc(C(=O)NCc4ccccc4Cl)cc3)oc2C)cc1	.	4%	.	.	.	.
C#CCN(C)CCCOc1ccc(Cl)cc1Cl	?	13µM*	16%	?	-2%	15%
COc1ccc(NC(=O)c2sc(SC)nc2N)cc1	?	12µM*	18µM*	?	-10%	13µM*
COc1ccccc1OCCCOc1ccc([N+](=O)[O-])cc1Cl	4.5µM*	5.4µM*	16%	?	-5%	?
O=C(N/N=C\c1ccc(S(=O)(=O)O)o1)c1ccc2c(c1)OCO2	-4%	?	-2%	2%	.	.
COCC(C)NC(=O)CCc1nnc(C2(c3ccc(Cl)cc3)CCC2)o1 (centres undefined)	?	24µM*	?	22%	.	.
O=C(NN=C1CCCC1)c1n[nH]c2c1CCC2	24%	?	?	13%	?	.
CCc1ccc(-n2nc3cc(C)c(N)cc3n2)cc1	0.13µM*	0.19µM*	0.41µM*	0.32µM*	.	.
COc1ccc(C2C=C(c3ccccc3)Nc3nnnn32)cc1 (centres undefined)	?	3%	13%	4µM*	-3%	3%
COc1ccc2c(c1)O[C@@H](c1ccc3c(c1)OCO3)[C@H](O)C2=O	.	.	.	.	-1%	20µM*
COc1cc(Cl)c(NC(=O)CN2C(=O)c3cccnc3Sc3ccccc32)c(OC)c1	.	-8%	.	.	.	1%
CN(C)c1ccc(NC(=O)c2cn(-c3ccccc3)nc2-c2cccs2)cc1	6%	6.7µM*	11%	13%	0%	23%
Brc1ccc(-c2nc(N/N=C/c3cccnc3)c3ccccc3n2)cc1	2.5µM*	0.21µM*	?	2.8µM*	7.1µM*	13µM*
COc1ccc(Nc2nc(Cl)nc(Nc3ccc(OC)cc3)n2)cc1	2%	5%	-14%	0%	13%	-45%
O=C(CNC(=O)C1CCCCC1)Nc1cc(Cl)cc(Cl)c1	-9%	2%	-4%	1%	1%	22%
CCc1nn2c(=O)cc(COC(=O)c3cccc(NC(=O)c4ccccc4C)c3)nc2s1	.	0%	.	.	.	.
O=C(CSc1nnnn1-c1ccccc1)NC(=O)Nc1ccc2c(c1)OCCO2	?	19µM*	?	?	0%	?
COc1cc(C=O)ccc1OCCCOc1ccccc1C(=O)O	?	1.9µM*	-3%	?	-5%	14%
Cc1ccc2sc(N(Cc3cccnc3)C(=O)CCOc3ccccc3)nc2c1C	.	0%	.	.	.	.
CCC(C)O (centres undefined)	.	.	.	.	.	4%
O=C(CSc1ccc2nc(-c3ccccc3)cn2n1)NCC1CCCO1 (centres undefined)	?	19µM*	10%	?	.	.
COc1ccc(CNC(=O)c2cc(Nc3ccc(OC)cc3OC)nc3ccccc23)cc1	.	7.6µM*	.	.	.	4%
SMILES	Rab9 prom act	FLuc modulator	ELG1 genotox	NPC1 promoter act	Luc counter	SMN2 splice up
N#Cc1c(NC(=O)c2ccco2)sc2c1CCC2	5%	-1%	-1%	-6%	.	.
O=C(O)[C@@H]1[C@@H](C(=O)NCc2cccnc2)[C@@H]2C=C[C@@H]1O2	.	.	.	.	0%[7.66 µM]	-16%[9.22 µM]
Cc1ccc(C(=O)Nc2cccc(-c3cn4ccccc4n3)c2)cc1	?	6µM*	1%	24%	-2%	.
CSc1ccc(CCNC(=O)CCc2c(C)nc3c(-c4ccccc4)c(C)nn3c2C)cc1	.	0%	.	.	.	1%
CCN(CC)c1ccc(/C=C(\C#N)c2ccccn2)cc1	0.13µM*	1.1µM*	?	0.45µM*	-11%	1.4µM*
CCOc1ccccc1C(=O)N(Cc1ccc(N(C)C)cc1)Cc1ccco1	.	-19%	.	.	.	-3%
COc1nc(-c2ccccc2)ccc1-c1noc(-c2ccco2)n1	4µM*	8.5µM*	21µM*	?	-2%	13µM*
O=C(c1cnc(N2CCOCC2)c2ccccc12)N1CCN(c2ccccc2F)CC1	.	-2%	.	.	.	.
CCC(=O)NCCc1c[nH]c2ccccc12	.	-1%	.	.	0%	-3%
CCOC(=O)/C(=C/c1ccc(N2CCC(c3ccccc3)=N2)cc1)C(C)=O	?	-6%	21µM*	?	1%	-70%
Cn1c(SCC(=O)Nc2ccccc2Cl)nnc1C1CC1	0%	-3%	-10%	2%	.	.
COc1cc(/C=C2/C(=O)NN(c3ccccc3)C2=O)cc(Br)c1O	-2%	17µM*	10%	-4%	.	.
O=C(Nc1ccc2c(c1)OCCO2)c1ccc(Cl)c(Cl)c1	1.4µM*	4.8µM*	2.6µM*	1.6µM*	.	.
CCOc1ccc(C(=O)Nc2nnc(SCC(=O)NCC3CCCO3)s2)cc1 (centres undefined)	?	0.3µM*	?	0.1µM*	.	.
CC(C)(C)NC(=O)COc1ccc(-c2ccccc2)cc1	23%	19µM*	?	?	-2%	12%
C/C=C/c1ccc(OCCOc2cc(C=O)ccc2OC)c(OC)c1	8%	13µM*	15%	12%	0%	16µM*
C(=Nc1ccc(Nc2ccccc2)cc1)c1ccc2ccccc2c1	-2%	?	-1%	-12%	-1%	22%
CCCC(=O)Nc1cc(-c2nc3ncccc3o2)ccc1C	-1%	-12%	11%	2%	2%	6%
CCOC(=O)c1c(C)[nH]c(CCC(=O)NCc2cccc(OC)c2)c1C	.	-6%	.	.	.	.
CC(C)(C)C1=CC(=O)C(=O)C(C(C)(C)C)=C1	-17%	7.6µM*	-5%	-16%	-3%	-110%
CCS(=O)(=O)c1nn2c(N)c(/C=C3/C=CC(=O)C(OC)=C3)c(=O)nc2s1	-4%	?	1%	6%	1%	-15%[1.84 µM]
Cc1ccccc1CS(=O)(=O)Cc1ccc(C(=O)NCCc2ccc(Cl)cc2)o1	.	-20%	.	.	.	.
